TCR activator = activators of T cell receptors. primary human leukocytes, anti-CD3, IL-2 HTRF, 48 h. Potency, µM (titrated, usually from 9.22 µM), hits mostly activators. 330,000 tested, under 10 active. AID 504894
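48 hr co-incubation of compounds, a-CD3 beads and primary human leukocytes; IL-2 quantified homogeneously by HTRF with anti-IL-2 K and d2 conjugates.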
PINK1 expr mod = modulators of PINK1 expression; PINK1 immunofluorescence, high-content cytometry, 24 h; Potency, µM (highest dose often 76.6 µM), usual class: activators; 410,000 tested, 0.2% active; AID 624263; active means well fitted activation curve with a large enough effect; inconclusive means small, poorly fitted or top-dose-only effect; cell line not stated here; further: nearly all actives have a fitted effect of over 65% in size
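Stable cell line treated 24 h with compounds at 5 concentrations (CCCP controls), then fixed and immunostained for PINK1 plus nuclear and cell stains; PINK1 immunofluorescence quantified by laser-scanning microplate cytometry.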
BRCA1 expr act = BRCA1 expression activation. MCF7-BRCA1-FFLuc reporter, luminescence, 48 h; response scale: scaled: vehicle 0%, 10 µM genistein 100%. Potency, µM (titrated, usually from 46.1 µM), usual class: activators. 380,000 tested, 1.1% active; further: nearly all actives have a fitted effect of over 80% in size
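First, MCF7-BRCA1-FFLuc cells (2000/well) attach for 2 h; next, compounds are pin-added and incubated 48 h at 37 °C; finally, luciferase reagent is added and luminescence read after 15 min.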
Akt phos inh = inhibitors of Akt phosphorylation; Neuro2A IGF-stimulated pAkt S473 HTRF, 20 min; hits give low values; activity change, % for hits at 50 µM; 360,000 tested, 0.32% active; in the data active means activity change below about -80%; inconclusive means mostly about -51% to -80%
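Single-point screen (50 µM final compound) in Neuro2A cells stimulated 20 min with 6 nM IGF at 37 deg C. After lysis, Ser473-phosphorylated Akt read by HTRF (ex 330 nm, em 615/665 nm) as the 665/615 ratio.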
Of the large screens only hits and unclear results are named; the others gave an inactive call. Most compounds without a hit are left out; they make up all but 1.5% or so of the library. Unless noted, the call rests on the fitted dose curve; in most records, active means well fitted curve in the direction sought with a large enough effect; inconclusive means small, poorly fitted or top-dose-only effect, or another doubt; inactive means no such curve, though single readings can be large; an effect the other way counts as inactive or inconclusive.

CCOC(=O)Nc1nc(C)c(C(=O)N(C)C)s1	none
Nc1nc(N)c2c(OCc3ccc(C(F)(F)F)cc3)cccc2n1	none (no result: TCR activator, Akt phos inh)
CCC1CCCCN1C(=O)CSc1nnc(-c2cccs2)o1 (centres undefined)	BRCA1 expr act 8.9µM
O=C(NNC(=O)c1ccccc1F)c1cccs1	BRCA1 expr act 5.62µM
COc1cccc2cc(C(=O)C3=C(O)C(=O)N(CCN(C)C)C3c3ccc(F)cc3)oc12 (centres undefined)	none
CCOCC(=O)Nc1ccc(C)c(Cl)c1	Akt phos inh -128.9%
Cc1cc2nc(-c3ccc(SCC(=O)N4CCOCC4)nc3)[nH]c2cc1C	none (no result: TCR activator)
Cc1ccc(Nc2cc(C(=O)NCc3cccs3)c3ccccc3n2)c(C)c1	none (no result: TCR activator, BRCA1 expr act, Akt phos inh)
Cc1c(C(=O)NCc2cccc(F)c2)sc2ncnc(NCC3CCCO3)c12 (centres undefined)	none (no result: TCR activator, BRCA1 expr act, Akt phos inh)
Cc1cc(Cl)ccc1OCC(=O)N1CCCCC1	BRCA1 expr act 11.2µM
Cc1csc(Nc2nc(N)c(C(=O)Nc3ccccc3)o2)n1	BRCA1 expr act 7.9µM
O=C(/C=C/c1c(F)cccc1Cl)Nc1ncccn1	none
COc1nc(-c2ccccc2)ccc1-c1noc(-c2cccnc2)n1	PINK1 expr mod inconclusive
Cc1cccc(CNC(=O)c2cnn(-c3ncc4c(n3)-c3ccccc3CC4)c2C2CC2)n1	none (no result: TCR activator, BRCA1 expr act, Akt phos inh)
Cc1ccc([N+](=O)[O-])cc1NC(=O)c1ccc(C(C)(C)C)cc1	none
O=C(N/N=C/c1cccs1)c1cnccn1	none
O=C(O)/C=C/C(=O)Nc1ccc(Cl)c(C(=O)O)c1	none
C=CCNC(=O)C1CCN(S(=O)(=O)c2cccs2)CC1	none
Cc1ccc(OCC(=O)Nc2ccccc2C(=O)OCc2cc(=O)n3ccsc3n2)cc1C	none (no result: TCR activator, BRCA1 expr act, Akt phos inh)
COCC1CCCN(c2nc(CN3CCN(C(=O)c4ccco4)CC3)nc3ccccc23)C1 (centres undefined)	none (no result: TCR activator, BRCA1 expr act, Akt phos inh)
COc1ccc(-c2coc3cc(O)ccc3c2=O)cc1O	BRCA1 expr act 13µM
CSc1ncc2c(n1)-c1ccccc1N(Cc1ccc(Cl)cc1)S2(=O)=O	none (no result: TCR activator, BRCA1 expr act, Akt phos inh)
CC(=O)Nc1ccc(C2=NNC(=Nc3cccc(S(=O)(=O)N(C)C)c3)SC2)cc1	PINK1 expr mod inconclusive
Fc1ccc(N/N=C/c2ccncc2)c(F)c1	BRCA1 expr act 14µM
Cc1cccc(NCc2ccccc2O)c1	Akt phos inh -100.9%
COc1cccc2oc3cc(C#Cc4ccccn4)ccc3c(=O)c12	BRCA1 expr act 8.9µM
CCC(=O)Nc1ccccc1C(=O)OCC(=O)c1cccc2ccccc12	Akt phos inh -118%
O=C(NCCc1ccccn1)C1CC12CCN(C(=O)c1cccc(C(F)(F)F)c1)CC2 (centres undefined)	none (no result: TCR activator, BRCA1 expr act, Akt phos inh)
C[n+]1ccc(/C=C/c2cc[n+](C)c3ccccc23)c2ccccc21	PINK1 expr mod 4µM (no result: TCR activator, Akt phos inh)
Cc1cnc(-n2ncc(C(=O)NCCc3ccncc3)c2-c2cccs2)nc1-c1ccc(F)cc1	none (no result: TCR activator, BRCA1 expr act, Akt phos inh)
COc1cc(CN2CCC3(CCC(CNC(=O)c4ccccc4)O3)CC2)cc(OC)c1 (centres undefined)	none (no result: TCR activator, BRCA1 expr act, Akt phos inh)
Cc1nc(SCC(=O)c2cc3ccccc3oc2=O)c(C#N)c(-c2cccs2)c1C(=O)Nc1ccccc1	PINK1 expr mod 39.8µM
COc1ccc(-c2csc(-c3cccnc3)n2)cc1C	BRCA1 expr act 13µM
CCC(COC)NC(=O)c1cnn(-c2ncc3c(n2)-c2ccccc2CCC3)c1C (centres undefined)	none (no result: TCR activator, BRCA1 expr act, Akt phos inh)
COc1ccc(/C=C/c2nccc3ccccc23)cc1OC	BRCA1 expr act inconclusive (no result: TCR activator, Akt phos inh)
Cc1cc(NC(=O)c2ccc(Cl)cc2Cl)no1	none
COc1cc2ccccc2cc1C(=O)OCC(=O)Nc1ccc(Br)cc1	none (no result: TCR activator, Akt phos inh)
Cc1ccc(SCC(=O)c2ccc[nH]2)cc1	BRCA1 expr act 3.2µM
CCn1c2ccccc2c2cc(NC(=O)N3CCOCC3)ccc21	BRCA1 expr act 11µM
COCCn1c(=O)c(-c2ccccc2)nc2cnc(N(C)C)nc21	none (no result: TCR activator, BRCA1 expr act, Akt phos inh)
Clc1ccc(-c2nnc(N3CCOCC3)o2)cc1	BRCA1 expr act 3.98µM
Cn1c(C(=O)NCc2cccs2)cc2oc3ccccc3c21	BRCA1 expr act 13µM
COC(=O)CCNC(=O)Cn1cnc2sc3c(c2c1=O)CCCC3	none
CCOC(=O)C[n+]1c(C)ccc2c1CCC2	Akt phos inh -109%
CCN(C(=O)c1cccs1)c1nc(-c2ccc(OC)cc2)cs1	BRCA1 expr act 12.6µM
COc1ccc(N2CCN(C(c3ccccc3)c3nnc(-c4ccccc4Cl)o3)CC2)cc1 (centres undefined)	none (no result: TCR activator, BRCA1 expr act, Akt phos inh)
O=C(c1ccc(Cl)cc1)c1coc2ccc(O)cc12	BRCA1 expr act 4µM
Cc1ccc(/C(N)=N/OC(=O)CSc2ccccc2)cc1	BRCA1 expr act 7.9µM

Source: PubChem (National Center for Advancing Translational Sciences (NCATS))
